Reference: ChEMBL document CHEMBL3988442, “University of Dundee, Small-Polar-MMV Screening Library” (2021)

Biological target: AMP-activated protein kinase, AMPK (Homo sapiens) (UniProt P54646+O43741+P54619+Q9UGJ0+Q9Y478+Q13131+Q9UGI9)
Assay: AMP-dependent Kinase enzyme assay. An in vitro enzyme assay that detects ADP turnover that is directly proportional to AMPK activity. This uses naive AMPK that is activated during the assay with MK-8722
Assay type: functional
Parameters: scale not given: direction of the effect not stated beside the values
Conditions: 30 µM

SMILES | Percent Effect
CN1CCN(CCOc2ccc(NC(=O)c3ccncc3)cc2)CC1 | 0.498%
CCCC1(CO)CCCN(C(=O)CNC(C)=O)C1 (stereo not given) | -1.86%
O=C(Nc1ccncc1)NC1CCN(c2ccccc2OC(F)F)C1 (stereo not given) | -0.97%
Cn1ncnc1NCc1ccc(F)cc1 | -10.9%
O=C(Nc1ccc(Br)cc1F)c1ccc(N2CCCCC2)nn1 | 1.92%
C[C@@H]1CN(c2cccnn2)CC[C@@]1(O)C1CCOCC1 | 2.06%
CCS(=O)(=O)NCC(=O)NC1(C)CCc2ccccc2C1 (stereo not given) | -3.96%
CCc1nc(C)c(CN2CCOC(Cc3cccc4ccccc34)C2)[nH]1 (stereo not given) | -0.756%
CC1(c2ncc(CN3CCN(c4ccccn4)CC3)cn2)CCCCO1 (stereo not given) | 5.55%
CN(C)S(=O)(=O)c1ccc(=O)n(CC2CCCCO2)c1 (stereo not given) | 8.37%
O=C(NCCc1nccs1)N1CCC(n2cccc2)CC1 | -2.66%
COc1ccccc1C(=O)NCCC(=O)Nc1c(C)nn(C)c1C | 9.26%
COc1nccc(N2CC[C@@H](N3CCN(C)CC3)[C@H](O)C2)c1C#N | -9.72%
CC(C)N(CCO)C(=O)c1cc(COc2ccc3c(c2)CCCC3)on1 | -2.41%
O=S(=O)(c1cn[nH]c1)N1CCC(O)(CN2CCC(F)(F)CC2)C1 (stereo not given) | 9.16%
COc1ccc(C2CCN(S(=O)(=O)CCCC#N)CC2)cc1 | -2.21%
CCc1nc(CCNS(=O)(=O)c2cccc(C(=O)N(C)CC)c2)cs1 | 1%
CCC(CC)C(=O)N1CCC2(CC1)c1ccccc1[C@@H](OC)[C@@H]2O | 14%
Cc1cc(C2CCCN(Cc3nnc(Cc4ccccc4)o3)C2)n[nH]1 (stereo not given) | 18%
NC(=O)CN1CCC(C(=O)NCC(O)c2cccc(F)c2)CC1 (stereo not given) | -5.48%

SMILES | Percent Effect
Cc1nonc1CN1CC[C@@](O)(C2CCC2)[C@H](C)C1 | -1.54%
Cc1nc(C)c(C(=O)N2CCc3c(Cl)cccc32)o1 | 1.75%
NC(=O)C(NC1CCN(CC2CCCCC2)CC1)c1ccc(F)cc1 (stereo not given) | -4.02%
CN(C)Cc1ccc(C(=O)N2CCCC(COc3ccc(F)cc3)C2)o1 (stereo not given) | 7.84%
Cc1cc(C2CCCN(Cc3noc(Cc4ccccc4)n3)C2)n[nH]1 (stereo not given) | 35%
CC1CN(C)CCN1C(=O)c1cccn1Cc1cccnc1 (stereo not given) | -3.9%
CCCC1(CO)CCCN(C(=O)CNC(N)=O)C1 (stereo not given) | 8.45%
COc1cccc(C(=O)N2CCN(C(=O)CCCc3cn[nH]c3)CC2)c1 | -1.35%
O=C(Nc1ccc(I)cc1C(=O)NCCN1CCOCC1)c1ccco1 | 12.6%
Fc1ccccc1CN1CCC[C@H](Cn2nnc(-c3cccs3)n2)C1 | 4.46%
CCOCCNCc1cc(O)c2cc(C)ccc2n1 | -3.23%
N#CC1COCCN1C(=O)c1ccc2[nH]cnc2c1 (stereo not given) | -8.21%
Cc1noc(CCCc2nc(C3CCOC3)no2)n1 (stereo not given) | 10.8%
Cc1nsc(C(=O)NCCc2cccs2)n1 | 1.77%
CC(C)C(=O)Nc1cccc(CNC(=O)CSCc2ccccn2)c1 | 1.74%
CC(=O)Nc1ccc(-c2ccccc2NC(=O)CN)cc1 | 17.8%
COC(=O)C1CN(Cc2ccn(-c3ccc(F)cc3)n2)CCO1 (stereo not given) | -6.99%
Cc1nccn1CCN1C(=O)CC2(CCCC2)CC1=O | 8.33%
Nc1ncnc2nc(C3CCCCN3)ccc12 (stereo not given) | 15.5%
COc1ccccc1CN(Cc1nc(Cc2ccccc2)no1)C1CC1 | 12.8%
